# Measurements from paper PMC7862700, “An all-to-all approach to the identification of sequence-specific readers for epigenetic DNA modifications on cytosine”.
# Key:
# Experiment in all cases: DAPPL (digital affinity profiling via proximity ligation, sequencing); 10 mM Tris-HCl pH 7.5, 50 mM NaCl, 1 mM DTT, 4% glycerol, room temperature, 30 min; GST-TFs on glutathione beads, 16-mer random dsDNA library, 0.1% formaldehyde crosslink after washing; high values mean tight binding
# Conditions in all cases: protein: recombinant; tags: N-terminal GST; dsDNA, one strand shown
# FLI1 = target: T1, FLI1 (Homo sapiens, UniProt Q01543 1-452)
# T1 sequence: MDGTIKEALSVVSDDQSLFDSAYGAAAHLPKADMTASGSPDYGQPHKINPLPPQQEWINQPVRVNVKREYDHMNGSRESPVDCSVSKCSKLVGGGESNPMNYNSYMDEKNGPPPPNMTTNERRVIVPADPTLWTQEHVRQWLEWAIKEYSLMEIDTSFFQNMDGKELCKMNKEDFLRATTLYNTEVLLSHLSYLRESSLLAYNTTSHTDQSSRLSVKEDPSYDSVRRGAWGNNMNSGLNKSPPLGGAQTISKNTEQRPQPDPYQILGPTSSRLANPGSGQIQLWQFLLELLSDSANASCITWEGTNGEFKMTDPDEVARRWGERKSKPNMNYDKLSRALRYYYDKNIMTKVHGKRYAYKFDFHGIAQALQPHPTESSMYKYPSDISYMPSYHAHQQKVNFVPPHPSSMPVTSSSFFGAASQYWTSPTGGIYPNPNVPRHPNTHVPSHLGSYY
# How it was run: (§1)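 Binding signal is given per hexamer as its read frequency for a factor divided by its frequency in the tag-only sample. GST-fused human transcription factors were expressed in yeast, captured on glutathione beads, barcoded with DNA and pooled with that sample, then incubated with 200 nmole of a 16-mer random double-stranded DNA library in Tris/NaCl/DTT/glycerol buffer for 30 min at room temperature. The pools were then washed, crosslinked, proximity-ligated, amplified by PCR and sequenced on an Illumina NextSeq500.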
# ELK1 = target: T2, ELK1 (Homo sapiens, UniProt P19419 1-428)
# T2 sequence: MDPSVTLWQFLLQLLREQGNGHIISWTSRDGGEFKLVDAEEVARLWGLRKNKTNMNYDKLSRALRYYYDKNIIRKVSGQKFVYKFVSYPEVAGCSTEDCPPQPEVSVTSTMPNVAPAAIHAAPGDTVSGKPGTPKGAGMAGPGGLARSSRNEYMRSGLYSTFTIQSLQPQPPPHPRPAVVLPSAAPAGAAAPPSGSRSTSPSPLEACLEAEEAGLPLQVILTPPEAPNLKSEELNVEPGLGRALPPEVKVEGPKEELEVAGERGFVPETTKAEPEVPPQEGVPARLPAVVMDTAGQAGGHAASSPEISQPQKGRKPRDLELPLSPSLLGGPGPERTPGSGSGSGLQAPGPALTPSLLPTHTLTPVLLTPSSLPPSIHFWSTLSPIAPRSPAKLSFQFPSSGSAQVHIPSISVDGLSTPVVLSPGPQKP
# How it was run: as §1
# GABPA = target: T3, GABPA (Homo sapiens, UniProt Q06546 1-454)
# T3 sequence: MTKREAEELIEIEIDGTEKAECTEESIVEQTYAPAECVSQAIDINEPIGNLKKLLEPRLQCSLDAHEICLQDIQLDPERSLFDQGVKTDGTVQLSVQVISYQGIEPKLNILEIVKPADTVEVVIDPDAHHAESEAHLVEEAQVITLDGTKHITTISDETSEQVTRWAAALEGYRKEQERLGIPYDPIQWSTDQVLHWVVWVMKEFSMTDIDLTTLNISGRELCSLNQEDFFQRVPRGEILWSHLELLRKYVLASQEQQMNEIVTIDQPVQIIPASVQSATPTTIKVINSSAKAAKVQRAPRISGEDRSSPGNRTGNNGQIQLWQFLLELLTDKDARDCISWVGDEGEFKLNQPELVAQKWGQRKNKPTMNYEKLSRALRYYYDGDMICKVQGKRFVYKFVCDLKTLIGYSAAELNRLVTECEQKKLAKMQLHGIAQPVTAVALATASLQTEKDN
# How it was run: as §1
# ERG = target: T4, ERG (Homo sapiens, UniProt P11308 1-479)
# T4 sequence: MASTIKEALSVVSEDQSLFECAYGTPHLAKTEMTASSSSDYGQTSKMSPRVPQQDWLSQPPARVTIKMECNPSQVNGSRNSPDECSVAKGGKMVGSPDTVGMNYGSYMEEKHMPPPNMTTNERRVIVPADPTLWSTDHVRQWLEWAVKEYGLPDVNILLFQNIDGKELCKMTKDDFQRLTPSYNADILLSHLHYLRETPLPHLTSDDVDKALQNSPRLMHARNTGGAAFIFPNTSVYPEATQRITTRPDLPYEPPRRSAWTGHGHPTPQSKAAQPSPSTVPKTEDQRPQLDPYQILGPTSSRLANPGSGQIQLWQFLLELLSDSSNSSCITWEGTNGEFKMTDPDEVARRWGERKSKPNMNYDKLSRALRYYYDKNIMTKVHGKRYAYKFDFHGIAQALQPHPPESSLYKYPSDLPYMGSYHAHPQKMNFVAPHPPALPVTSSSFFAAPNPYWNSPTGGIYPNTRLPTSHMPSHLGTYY
# How it was run: as §1
# ELF1 = ELF1 (Homo sapiens, UniProt P32519 1-619)
# Sequence of ELF1 (P32519 whole entry): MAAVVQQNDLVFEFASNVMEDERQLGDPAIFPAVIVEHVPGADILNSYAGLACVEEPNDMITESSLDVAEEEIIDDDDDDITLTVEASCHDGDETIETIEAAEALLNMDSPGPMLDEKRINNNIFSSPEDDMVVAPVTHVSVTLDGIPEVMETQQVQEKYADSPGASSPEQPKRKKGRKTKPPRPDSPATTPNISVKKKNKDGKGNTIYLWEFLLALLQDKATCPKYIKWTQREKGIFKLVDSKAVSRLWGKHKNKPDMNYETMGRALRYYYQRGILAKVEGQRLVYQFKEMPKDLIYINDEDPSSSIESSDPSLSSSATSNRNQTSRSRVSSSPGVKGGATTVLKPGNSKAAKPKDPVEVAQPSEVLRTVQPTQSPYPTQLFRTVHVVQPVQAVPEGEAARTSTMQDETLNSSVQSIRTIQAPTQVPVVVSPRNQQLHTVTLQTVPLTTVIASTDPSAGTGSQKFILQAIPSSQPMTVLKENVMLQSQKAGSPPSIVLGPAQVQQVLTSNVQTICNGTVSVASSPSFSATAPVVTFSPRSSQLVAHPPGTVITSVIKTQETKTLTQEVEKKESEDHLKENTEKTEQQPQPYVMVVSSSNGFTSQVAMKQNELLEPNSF
# How it was run: as §1
# EHF = target: T5, EHF (Homo sapiens, UniProt Q9NZC4 1-300)
# T5 sequence: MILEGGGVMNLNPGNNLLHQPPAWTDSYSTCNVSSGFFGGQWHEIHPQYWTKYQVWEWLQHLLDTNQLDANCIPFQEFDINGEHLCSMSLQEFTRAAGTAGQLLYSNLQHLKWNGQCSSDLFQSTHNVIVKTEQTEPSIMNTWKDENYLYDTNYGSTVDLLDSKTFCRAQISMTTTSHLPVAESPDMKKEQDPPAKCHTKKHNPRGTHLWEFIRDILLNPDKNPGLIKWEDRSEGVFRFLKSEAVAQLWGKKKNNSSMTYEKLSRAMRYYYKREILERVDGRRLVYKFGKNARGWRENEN
# How it was run: as §1
# SPI1 = SPI1 (Homo sapiens, UniProt P17947 1-270)
# How it was run: as §1
# SPIB = SPIB (Homo sapiens, UniProt Q01892 1-262)
# Sequence of SPIB (Q01892 whole entry): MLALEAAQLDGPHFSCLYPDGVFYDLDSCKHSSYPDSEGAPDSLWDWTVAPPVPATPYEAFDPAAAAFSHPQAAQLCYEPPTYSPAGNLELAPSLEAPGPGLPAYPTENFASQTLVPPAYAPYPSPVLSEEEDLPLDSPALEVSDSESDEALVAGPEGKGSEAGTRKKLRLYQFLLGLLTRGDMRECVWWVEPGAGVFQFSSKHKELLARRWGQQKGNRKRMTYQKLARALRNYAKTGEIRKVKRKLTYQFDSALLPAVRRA
# How it was run: as §1
# ELK3 = target: T6, ELK3 (Homo sapiens, UniProt P41970 1-407)
# T6 sequence: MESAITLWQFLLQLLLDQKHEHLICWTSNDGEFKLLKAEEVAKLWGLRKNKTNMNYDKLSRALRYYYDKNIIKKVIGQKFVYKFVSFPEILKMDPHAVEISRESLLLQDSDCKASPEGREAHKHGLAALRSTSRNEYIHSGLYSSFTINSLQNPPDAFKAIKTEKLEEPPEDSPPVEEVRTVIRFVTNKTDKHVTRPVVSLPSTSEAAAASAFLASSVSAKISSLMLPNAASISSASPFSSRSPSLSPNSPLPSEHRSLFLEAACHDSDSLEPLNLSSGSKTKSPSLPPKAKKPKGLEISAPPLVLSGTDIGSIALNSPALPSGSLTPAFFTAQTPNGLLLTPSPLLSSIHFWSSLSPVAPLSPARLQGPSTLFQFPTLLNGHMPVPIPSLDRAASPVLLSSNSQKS
# How it was run: as §1
# FEV = target: T7, FEV (Homo sapiens, UniProt Q99581 1-238)
# T7 sequence: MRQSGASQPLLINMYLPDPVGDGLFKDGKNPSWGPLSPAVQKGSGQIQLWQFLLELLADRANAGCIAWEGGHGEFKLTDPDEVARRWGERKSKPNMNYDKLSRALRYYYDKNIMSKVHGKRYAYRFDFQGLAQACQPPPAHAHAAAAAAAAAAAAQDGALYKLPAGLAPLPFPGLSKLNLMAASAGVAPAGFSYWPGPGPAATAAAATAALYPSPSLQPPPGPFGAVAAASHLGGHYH
# How it was run: as §1
sequence,measurement,setting,value
ATGGTG,binding signal,FLI1,"1.17 fold enrichment (6-mer frequency, TF over GST control)"
same,binding signal,ELK1,"1.27 fold enrichment (6-mer frequency, TF over GST control)"
same,binding signal,GABPA,"1.1 fold enrichment (6-mer frequency, TF over GST control)"
same,binding signal,ERG,"1.19 fold enrichment (6-mer frequency, TF over GST control)"
same,binding signal,ELF1,"1.13 fold enrichment (6-mer frequency, TF over GST control)"
same,binding signal,EHF,"1.17 fold enrichment (6-mer frequency, TF over GST control)"
same,binding signal,SPI1,"1.07 fold enrichment (6-mer frequency, TF over GST control)"
same,binding signal,SPIB,"1.01 fold enrichment (6-mer frequency, TF over GST control)"
same,binding signal,ELK3,"1.02 fold enrichment (6-mer frequency, TF over GST control)"
same,binding signal,FEV,"1.06 fold enrichment (6-mer frequency, TF over GST control)"
